Inconclusive results are not listed. The source made the active and inactive calls. How the source made its calls, unless noted: active means hit-call score of the fitted dose curve at least 0.9, where 1 is the maximum; inactive means score below 0.9.
Legend:
[1] = CCTE_Shafer_MEA_dev_firing_rate_mean: CCTE's Neural Network Formation Assay for Mean Firing Rate, Shafer Lab (AID 2284031)
In short: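 Rat primary cortical neurons were seeded on multielectrode arrays and treated from plating through day 12, with redosing at each feed. Spontaneous spiking was recorded four times; mean firing rate AUC was fitted downward against DMSO.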

[2] = CCTE_Shafer_MEA_dev_per_burst_spike_percent: CCTE's Neural Network Formation Assay for Percent of Spikes in a Burst, Shafer Lab (AID 2284032)
In short: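 Rat primary cortical neurons on 16-electrode MEA wells, dosed from plating day 0 for 12 days with renewal on DIV 5 and 9; spikes-in-bursts percentage averaged over bursting electrodes, collapsed as AUC across days 5, 7, 9, 12; loss direction versus DMSO.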

[3] = CCTE_Shafer_MEA_dev_burst_rate: CCTE's Neural Network Formation Assay for Burst Rate, Shafer Lab (AID 2284042)
In short: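 Primary rat cortical neurons on PEI-coated 48-well MEA plates (laminin added with cells at plating) (16 electrodes/well), exposed from plating to day 12, dosing renewed at DIV 5 and 9. Burst rate averaged over active electrodes, recorded DIV 5, 7, 9, 12, summarized as AUC; loss versus DMSO.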

[4] = CCTE_Shafer_MEA_dev_per_burst_interspike_interval: CCTE's Neural Network Formation Assay for Burst Interspike Interval, Shafer Lab (AID 2284044)
In short: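 Readout is the average time between spikes inside single-electrode bursts, taken as a well mean across bursting electrodes. Cortical neurons from rat developed networks on MEA plates under continuous 12-day exposure; recordings on days 5, 7, 9 and 12 were integrated by trapezoidal AUC.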

[5] = CCTE_Shafer_MEA_dev_interburst_interval_mean: CCTE's Neural Network Formation Assay for Mean Interburst Interval, Shafer Lab (AID 2284046);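 further: well-mean interburst interval of bursting electrodes as AUC over four recording days; curve fitted for decrease in interburst interval relative to DMSO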
In short: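 Recordings on days 5, 7, 9 and 12 give well-mean interburst interval across actively bursting electrodes, summarized as area under the curve. Cultures: rat cortical neurons, continuous exposure from day 0, compound renewed at feeds; decrease analyzed versus DMSO.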

[6] = CCTE_Shafer_MEA_dev_inter_network_spike_interval_mean: CCTE's Neural Network Formation Assay for Mean Inter-network Spike Interval, Shafer Lab (AID 2284047)
In short: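 Primary rat cortical neurons on 16-electrode MEA wells, exposed from plating day 0 through DIV 12, compound renewed at DIV 5 and 9 media changes. Mean interval between network-spike peaks recorded DIV 5, 7, 9, 12; collapsed as trapezoidal AUC, fitted downward versus DMSO.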

[7] = CCTE_Shafer_MEA_dev_network_spike_number: CCTE's Neural Network Formation Assay for Number of Network Spikes, Shafer Lab (AID 2284048)
In short: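 Developing networks of primary rat cortical neurons are treated over 12 days starting at plating, with media and compound fully replaced on DIV 5 and 9. Network spike counts from four recording days are integrated as trapezoidal AUC.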

[8] = CCTE_Shafer_MEA_dev_network_spike_peak: CCTE's Neural Network Formation Assay for Mean Number of Electrodes in Network Spike, Shafer Lab (AID 2284049)
In short: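 Rat cortical primary culture, 1.5 x 10^5 cells/well, 48-well MEA (16 electrodes/well). Dosing day 0 through DIV 12, full media/compound exchange DIV 5, 9. AxIS adaptive spike detection; AUC over days 5/7/9/12; loss-of-signal vs DMSO.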

[9] = CCTE_Shafer_MEA_dev_network_spike_duration_std: CCTE's Neural Network Formation Assay for Standard Deviation of Network Spike Duration, Shafer Lab (AID 2284052);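 further: area under curve of spike duration SD across recording days 5 to 12; hits are decreases in network spike duration SD versus DMSO vehicle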
In short: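 Primary rat cortical neurons on PEI-coated 16-electrode MEA wells, exposed from plating day 0 through day 12 with compound renewed at DIV 5 and 9. Network spike duration SD recorded on days 5, 7, 9, 12, collapsed as trapezoidal AUC; loss-of-signal fit versus DMSO.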

[10] = CCTE_Shafer_MEA_dev_per_network_spike_spike_number_mean: CCTE's Neural Network Formation Assay for Mean Number of Spikes in a Network Spike, Shafer Lab (AID 2284053)
In short: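 Primary rat cortical neurons on 48-well, 16-electrode MEA plates were exposed from plating to DIV 12, with dosing renewed on DIV 5 and 9. Spikes per network spike (0.05 s peak window) were recorded on DIV 5, 7, 9 and 12 and collapsed as trapezoidal AUC versus DMSO.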

[11] = CCTE_Shafer_MEA_dev_per_network_spike_spike_percent: CCTE's Neural Network Formation Assay for Percent of Spikes in a Network Spike, Shafer Lab (AID 2284054)
In short: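 Rat primary cortical cultures, 1.5 x 10^5 cells/well on MEA. Continuous compound exposure d0–12, medium/compound renewed DIV 5, 9. Network-spike spike % (0.05 s peak window), AUC over 4 recordings, DMSO baseline.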

[12] = CCTE_Shafer_MEA_dev_LDH: CCTE's Lactate Dehydrogenase Assay for Cytotoxicity in the Neural Network Formation Assay, Shafer Lab (AID 2284068; active means hit-call score of the fitted dose curve at least 0.9, where 1 is the maximum;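 further: exposure for twelve days from plating with re-dosing on DIV 5 and 9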)
In short: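 Primary rat cortical neurons were plated on PEI/laminin MEA plates and exposed from day 0 for twelve days, with compound renewed at DIV 5 and 9. Cytotoxicity was determined by spectrophotometric LDH assay relative to DMSO.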

[13] = CCTE_Shafer_MEA_dev_AB: CCTE's Alamar Blue Assay for Cytotoxicity in the Neural Network Formation Assay, Shafer Lab (AID 2284083; active means hit-call score of the fitted dose curve at least 0.9, where 1 is the maximum;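 further: twelve days of exposure from plating with re-dosing on DIV 5 and 9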)
In short: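 Primary rat cortical neurons on PEI-coated 48-well MEA plates, 1.5 x 10^5 cells/well in laminin drop; compound exposure from day 0 of plating for twelve days, renewed at medium changes on DIV 5 and 9. Viability read as resazurin reduction by fluorescence, relative to DMSO.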

[14] = IUF_NPC1b_proliferation_BrdU_72hr: Leibniz Research Institute for Environmental Medicine (IUF) 72-hour Neural Progenitor Cell Bromodeoxyuridine (BrdU) Proliferation Assay (NPC1b) (AID 2284207)
In short: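 Proliferation of primary human neural progenitor cells: 72 h compound treatment at 37C, 5% CO2, pH 7.2-7.6, in EGF/FGF-containing medium. Readout is BrdU uptake (last 16 h) by chemiluminescent ELISA, normalised to DMSO.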

[15] = IUF_NPC1_viability_72hr: Viability Assessment at 72 hours in the Leibniz Research Institute for Environmental Medicine (IUF) Neural Progenitor Cell Proliferation Assay (NPC1) (AID 2284209)
In short: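 hNPC spheres, 1/well, EGF+FGF medium, 37C/5% CO2; dosed day 0, 72 h, no re-dosing. Resazurin reduction (alamar blue) fluorescence; DMSO = negative control/baseline; growth-factor-free wells as positive control.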

[16] = CCTE_Mundy_HCI_Cortical_Synap_Neur_Matur_NeuriteSpotCountPerNeuriteLength: CCTE's Synaptogenesis and Neurite Maturation Assay in rat cortical cells for Neurite Spot Count per Neurite Length, Mundy Lab (AID 2284210)
In short: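 Primary rat cortical neurons, compound exposure DIV 7–12, 288.33 h endpoint. Hoechst, anti-MAP2 and anti-synaptophysin labelling; neurite-associated puncta per neurite length scored by automated imaging relative to DMSO controls.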

[17] = CCTE_Mundy_HCI_Cortical_Synap_Neur_Matur_BPCount: CCTE's Synaptogenesis and Neurite Maturation Assay in rat cortical cells for Branch Point Count, Mundy Lab (AID 2284211)
In short: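 Rat primary cortical cultures, AraC added DIV 5; chemicals dosed DIV 7 through DIV 12. Fixed cells stained for MAP2, synaptophysin and Hoechst; neurite branch points counted by automated high-content imaging, fitted relative to DMSO.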

[18] = CCTE_Mundy_HCI_Cortical_NOG_NeuriteCount: CCTE's Neurite Outgrowth Assay in rat cortical cells for Neurite Count, Mundy Lab (AID 2284212);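 further: cells fixed about two days after chemical exposure began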
In short: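 Neurite number per cell from high-content imaging of betaIII-tubulin immunostaining, with Hoechst nuclear counterstain.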

Measured: AC50

F
active: [14] 1040 µM | [15] 2640 µM
inactive: [1] | [2] | [3] | [4] | [5] | [6] | [7] | [8] | [9] | [10] | [11] | [12] | [13] | [16] | [17] | [18]

— PubChem BioAssay (EPA / NIEHS)
